# According to PubChem BioAssay (Tox21):
# “And” between values parts separate entries of the source, which are not always exact repeats. Equal values may be shown once. Records with an inconclusive call do not appear. Where a call stands in place of a potency, no number is given. Where a structure was tested more than once in an assay, its records may differ in their call. The source made the active and inactive calls. Unless noted, the call rests on the fitted dose curve; in most records, active means well fitted curve in the direction sought with a large enough effect in the repeat runs; inconclusive means weak or mixed curves; inactive means no such curve, though single readings can be large; an effect the other way counts as inactive or inconclusive.
# Key:
# [1] = molecular target: Thyrotropin receptor (Homo sapiens) (UniProt P16473); assay: qHTS assay to identify small molecule antagonists of the thyroid stimulating hormone receptor (TSHR) signaling pathway (AID 1259385; calls by dose curve; further: nearly all actives have a fitted effect of over 20% in size)
# Thyrotropin receptor (Homo sapiens), sequence (P16473 whole entry, looked up): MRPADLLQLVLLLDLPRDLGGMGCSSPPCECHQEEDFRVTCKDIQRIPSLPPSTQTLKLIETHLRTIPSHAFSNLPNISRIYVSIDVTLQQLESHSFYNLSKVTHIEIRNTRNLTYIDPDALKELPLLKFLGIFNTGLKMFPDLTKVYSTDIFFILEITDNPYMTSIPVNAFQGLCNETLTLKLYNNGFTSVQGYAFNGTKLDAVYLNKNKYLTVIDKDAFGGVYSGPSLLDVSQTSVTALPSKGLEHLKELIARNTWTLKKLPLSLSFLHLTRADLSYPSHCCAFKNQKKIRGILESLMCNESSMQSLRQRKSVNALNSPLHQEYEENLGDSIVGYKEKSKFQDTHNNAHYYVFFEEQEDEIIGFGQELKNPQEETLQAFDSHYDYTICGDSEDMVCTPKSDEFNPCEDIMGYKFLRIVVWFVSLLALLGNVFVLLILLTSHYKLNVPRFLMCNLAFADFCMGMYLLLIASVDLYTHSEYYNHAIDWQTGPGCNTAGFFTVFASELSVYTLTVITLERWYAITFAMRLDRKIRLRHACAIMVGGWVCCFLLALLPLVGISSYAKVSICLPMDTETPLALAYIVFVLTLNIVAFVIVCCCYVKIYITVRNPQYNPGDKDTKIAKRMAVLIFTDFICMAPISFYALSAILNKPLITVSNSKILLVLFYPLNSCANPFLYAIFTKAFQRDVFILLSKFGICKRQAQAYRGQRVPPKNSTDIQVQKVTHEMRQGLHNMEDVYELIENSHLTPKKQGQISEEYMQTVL
# Summary of the method: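 Antagonist mode: compound-treated TSHR-expressing HEK293 cells were stimulated with 1.5 ng/mL TSH (final) in presence of Ro20-1724 for 30 min at RT. HTRF cAMP detection after 1 h; each compound tested at 15 concentrations, triplicate.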
# [2] = qHTS assay to identify small molecule agonists of the estrogen receptor alpha (ER-alpha) signaling pathway in the presence of an antagonist - cell viability counter screen (AID 1259386);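 further: series mostly up to about 92 µM; cells exposed to compounds for 22 h at 37 °C before the viability read; nearly all actives have a fitted effect of over 30% in size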
# Summary of the method: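 ICI-182,780 at 10.0nM final accompanies the compound titration (15 concentrations, 22hr, 37C) on VM7Luc4E2 cells. The CellTiter-Fluor fluorescence readout runs in the same wells as the luciferase assay.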
# [3] = molecular target: Progesterone receptor (Homo sapiens) (UniProt P06401); assay: qHTS assay to identify small molecule agonists of the progesterone receptor (PR) signaling pathway (AID 1346784; calls by dose curve; further: nearly all actives have a fitted effect of over 30% in size; further: potency means the concentration at half of the fitted maximal effect)
# Progesterone receptor (Homo sapiens), sequence (P06401 whole entry, looked up): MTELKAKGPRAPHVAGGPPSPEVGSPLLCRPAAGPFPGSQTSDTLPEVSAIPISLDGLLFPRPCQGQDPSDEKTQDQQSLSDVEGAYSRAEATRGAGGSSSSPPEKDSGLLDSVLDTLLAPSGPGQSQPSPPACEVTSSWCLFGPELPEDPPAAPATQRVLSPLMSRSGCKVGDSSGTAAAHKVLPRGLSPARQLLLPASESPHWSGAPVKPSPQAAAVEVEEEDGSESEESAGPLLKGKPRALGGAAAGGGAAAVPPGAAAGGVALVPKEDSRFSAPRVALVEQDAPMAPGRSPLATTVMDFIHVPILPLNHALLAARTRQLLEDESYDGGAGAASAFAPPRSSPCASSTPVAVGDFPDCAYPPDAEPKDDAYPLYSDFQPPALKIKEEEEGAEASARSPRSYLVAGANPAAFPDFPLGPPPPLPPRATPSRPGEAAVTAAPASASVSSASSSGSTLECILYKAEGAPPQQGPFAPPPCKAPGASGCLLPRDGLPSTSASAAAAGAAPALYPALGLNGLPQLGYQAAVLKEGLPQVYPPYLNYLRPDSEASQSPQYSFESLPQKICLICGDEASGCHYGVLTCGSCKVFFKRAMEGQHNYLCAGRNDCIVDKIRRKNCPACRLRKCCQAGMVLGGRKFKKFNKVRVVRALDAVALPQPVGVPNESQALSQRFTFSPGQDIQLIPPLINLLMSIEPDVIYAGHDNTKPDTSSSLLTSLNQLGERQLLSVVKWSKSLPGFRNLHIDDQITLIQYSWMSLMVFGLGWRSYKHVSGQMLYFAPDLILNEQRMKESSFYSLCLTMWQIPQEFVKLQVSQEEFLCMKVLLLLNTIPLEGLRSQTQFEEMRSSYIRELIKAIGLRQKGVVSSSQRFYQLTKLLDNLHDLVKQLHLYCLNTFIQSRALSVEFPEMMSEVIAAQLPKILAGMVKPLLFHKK
# Summary of the method: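 PR-UAS-bla HEK 293T cells (beta-lactamase reporter under UAS) in 2% charcoal-stripped FBS, dosed with 23 nL compound after 6 hr, incubated 16hr at 37C. LiveBLAzer B/G FRET substrate added, fluorescence read after 2 hours.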
# [4] = molecular target: Progesterone receptor (Homo sapiens) (UniProt P06401); assay: qHTS assay to identify small molecule antagonists of the progesterone receptor (PR) signaling pathway (AID 1346795; active means well fitted inhibition curve with a large enough effect in the signal ratio in the repeat runs, not every such curve was filed as active; the % refers to the signal ratio; further: potency means the concentration at half of the fitted maximal effect)
# Summary of the method: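 PR-UAS-bla HEK293T cells with beta-lactamase reporter under UAS control, in 2% charcoal-stripped FBS, treated with compounds plus 1 nM promegestone (R5020, final) for 16 hr at 37C. Read-out: FRET beta-lactamase substrate fluorescence after 2 hr at room temperature.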
# [5] = qHTS assay to identify small molecule antagonists of the progesterone receptor (PR) signaling pathway - cell viability counter screen (AID 1346798); further: nearly all actives have a fitted effect of over 50% in size; further: potency means the concentration at half of the fitted maximal effect
# Summary of the method: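 PR-UAS-bla HEK293T cells, 3,000/well in 2% charcoal-stripped FBS medium, dosed with compounds plus R5020 agonist and incubated 16 h at 37C. Viability then measured in the same wells by CellTiter-Glo luminescence after 30 min at RT.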
# [6] = qHTS assay to identify small molecule agonists of the progesterone receptor (PR) signaling pathway - cell viability counter screen (AID 1346799; calls by dose curve; further: nearly all actives have a fitted effect of over 45% in size)
# Summary of the method: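 Counter screen in the PR-UAS-bla HEK293T wells (2% charcoal-stripped FBS, 16 h compound exposure at 37 C) after the bla read. CellTiter-Glo added, 30 min at room temperature, luminescence read as cell viability.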
# [7] = qHTS assay to identify small molecule antagonists of the TGF-beta/Smad signaling pathway - cell viability counter screen (AID 1346824); further: nearly all actives have a fitted effect of over 50% in size
# Summary of the method: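 Cytotoxicity counter-screen run in the same wells as the beta-lactamase Smad reporter read: CellTiter-Glo luminescence after 30 min at room temperature. HEK 293T SBE-bla cells had 5 hr compound exposure at 37 C with TGF-beta1 (0.25 ng/mL stock).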
# [8] = qHTS assay to identify small molecule agonists of the TGF-beta/Smad signaling pathway - cell viability counter screen (AID 1346829); further: top concentration of the series differs between compounds; nearly all actives have a fitted effect of over 45% in size
# Summary of the method: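 Same-well cytotoxicity: CellTiter-Glo added after the 2 hr room-temperature beta-lactamase substrate step, luminescence measured 30 min later; cells had 5 hr of compound at 37 C.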
# [9] = qHTS assay to identify small molecule agonists of the TGF-beta/Smad signaling pathway (AID 1346859; active means well fitted activation curve with a large enough effect in the signal ratio in the repeat runs, not every such curve was filed as active; the % refers to the signal ratio; further: series mostly up to about 77 µM)
# Summary of the method: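 SBE-bla HEK293T cells plated overnight, then compound exposure for 5 h at 37 C. Beta-lactamase reporter read with LiveBLAzer B/G FRET substrate after 2 h at room temperature, fluorescence at 405 nm excitation, 460/530 nm emission.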
# [10] = Human pregnane X receptor (PXR) small molecule agonists, qHTS cell viability counter screen (AID 1346977); further: nearly all actives have a fitted effect of over 50% in size; further: potency means the concentration at half of the fitted maximal effect
# Summary of the method: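 PXR-Luc HepG2 cells (2,000/well, 5% charcoal-stripped FBS) preincubated 5 hr, then exposed to compounds 24 hr at 37 C. Viability read in the same wells by CellTiter-Fluor fluorescence, reagent added at 23 hr, 1 hr incubation.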
# [11] = Caspase-3/7 induction in HepG2 cells by small molecules, qHTS assay (AID 1346978); further: nearly all actives have a fitted effect of over 15% in size
# Summary of the method: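 Caspase-3/7 induction was measured by Caspase-Glo 3/7 luminescence (30 min, room temperature) after a 17 hr compound exposure of wild-type HepG2 cells seeded at 2,000 per well and pre-incubated 5 hr.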
# [12] = Caspase-3/7 induction in CHO-K1 cells by small molecules, qHTS cell viability counter screen (AID 1346979); further: nearly all actives have a fitted effect of over 35% in size; further: potency means the concentration at half of the fitted maximal effect
# Summary of the method: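 Wild-type CHO-K1 cells (1,500/well) treated with compound after 5 h plating; after 16 h at 37C, viability read as CellTiter-Fluor fluorescence following 1 h reagent incubation, in the same wells as the caspase read.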
# [13] = Caspase-3/7 induction in HepG2 cells by small molecules, qHTS cell viability counter screen (AID 1346981); further: nearly all actives have a fitted effect of over 30% in size; further: potency means the concentration at half of the fitted maximal effect
# Summary of the method: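 Multiplexed with the caspase-3/7 assay: HepG2 cells, 16 hr compound treatment, CellTiter-Fluor viability detection by fluorescence.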
# [14] = molecular target: Nuclear receptor subfamily 1 group I member 2 (Homo sapiens) (UniProt O75469); assay: Human pregnane X receptor (PXR) small molecule agonists, qHTS assay (AID 1346982); further: nearly all actives have a fitted effect of over 35% in size
# Nuclear receptor subfamily 1 group I member 2 (Homo sapiens), sequence (O75469 whole entry, looked up): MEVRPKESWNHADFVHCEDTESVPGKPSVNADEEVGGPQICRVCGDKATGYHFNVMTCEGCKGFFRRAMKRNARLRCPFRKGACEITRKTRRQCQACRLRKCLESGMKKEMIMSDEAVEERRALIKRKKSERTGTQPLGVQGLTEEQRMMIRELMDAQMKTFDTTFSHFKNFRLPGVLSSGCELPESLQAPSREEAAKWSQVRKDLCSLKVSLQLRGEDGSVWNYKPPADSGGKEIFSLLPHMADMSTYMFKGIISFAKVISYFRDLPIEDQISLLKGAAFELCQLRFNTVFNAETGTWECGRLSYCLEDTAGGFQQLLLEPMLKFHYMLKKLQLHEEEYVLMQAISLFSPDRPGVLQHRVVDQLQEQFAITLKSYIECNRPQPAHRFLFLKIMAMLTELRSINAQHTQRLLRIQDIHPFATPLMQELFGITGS
# Summary of the method: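 We seeded PXR-Luc HepG2 cells in assay medium containing 5% charcoal-stripped FBS, added compounds 5 hr later, incubated 24 hr, and read luminescence with ONE-Glo reagent.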
# [15] = molecular target: Thyrotropin-releasing hormone receptor (Homo sapiens) (UniProt P34981); assay: qHTS assay to identify small molecule antagonists of the thyrotropin-releasing hormone receptor (TRHR) signaling pathway (AID 1346877; active means well fitted inhibition curve with a large enough effect in the repeat runs, not every such curve was filed as active; further: series mostly up to about 51 µM)
# Thyrotropin-releasing hormone receptor (Homo sapiens), sequence (P34981 whole entry, looked up): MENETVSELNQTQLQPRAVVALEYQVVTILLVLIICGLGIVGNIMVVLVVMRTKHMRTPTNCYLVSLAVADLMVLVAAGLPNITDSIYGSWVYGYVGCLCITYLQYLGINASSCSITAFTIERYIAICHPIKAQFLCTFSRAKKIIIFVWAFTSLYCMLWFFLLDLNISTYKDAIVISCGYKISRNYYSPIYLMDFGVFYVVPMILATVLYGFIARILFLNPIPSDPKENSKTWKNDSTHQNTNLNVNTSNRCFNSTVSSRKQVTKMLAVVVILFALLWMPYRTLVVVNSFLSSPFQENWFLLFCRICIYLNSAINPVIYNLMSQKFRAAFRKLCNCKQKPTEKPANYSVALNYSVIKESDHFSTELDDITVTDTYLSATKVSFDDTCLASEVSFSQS
# Summary of the method: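 Screening used HEK293 cells engineered with TRHR, with a brief 5 min room-temperature compound exposure preceding addition of TRH to 1 nM. The read-out was kinetic calcium-dye fluorescence, concentration-response from 15 doses in triplicate.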
# [16] = Caspase-3/7 induction in CHO-K1 cells by small molecules, qHTS assay (AID 1346980); further: nearly all actives have a fitted effect of over 15% in size
# Summary of the method: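 Luminescent Caspase-Glo 3/7 read (30min, room temperature) quantified apoptosis induction. Cells were wild-type CHO-K1, treated with compound for 17hr at 37 C and 5% CO2.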
# [17] = molecular target: Nuclear receptor subfamily 1 group I member 2 (Rattus norvegicus) (UniProt Q9R1A7); assay: Rat pregnane X receptor (rPXR) activation by small molecules, qHTS assay (AID 1346983); conditions: rPXR luciferase reporter cells, One-Glo luminescence, 24 h; stronger effect = higher value; further: nearly all actives have a fitted effect of over 20% in size
# Nuclear receptor subfamily 1 group I member 2 (Rattus norvegicus), sequence (Q9R1A7 whole entry, looked up): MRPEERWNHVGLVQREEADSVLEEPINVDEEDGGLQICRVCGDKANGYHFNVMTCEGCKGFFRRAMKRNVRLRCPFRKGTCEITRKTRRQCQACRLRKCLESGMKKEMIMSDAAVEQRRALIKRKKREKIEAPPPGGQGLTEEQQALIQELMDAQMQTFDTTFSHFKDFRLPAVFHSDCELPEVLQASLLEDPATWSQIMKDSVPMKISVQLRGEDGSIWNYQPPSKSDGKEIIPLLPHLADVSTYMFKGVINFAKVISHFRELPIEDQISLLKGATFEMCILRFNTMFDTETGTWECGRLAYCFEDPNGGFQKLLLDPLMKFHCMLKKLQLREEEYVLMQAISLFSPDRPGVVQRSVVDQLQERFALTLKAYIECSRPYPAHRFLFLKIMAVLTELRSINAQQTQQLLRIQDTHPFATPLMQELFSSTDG
# Summary of the method: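 Luminescent readout (One-Glo luciferase, 30 min room temperature) followed 24 hr compound treatment at 37 C of rPXR cells plated 2,000 per well and preincubated 5hr; qHTS format with compounds delivered in DMSO.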
# [18] = molecular target: Nuclear receptor subfamily 1 group I member 2 (Homo sapiens) (UniProt O75469); assay: CYP3A4 induction through human pregnane X receptor (PXR) by small molecules, qHTS assay (AID 1346984); further: nearly all actives have a fitted effect of over 40% in size
# Summary of the method: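 qHTS, concentration-response format: HepG2 DPX-2 line, PXR/CYP3A4-luc. Exposure 24 h, 37C. Substrate Luciferin-IPA 3uM final, 3 h. Detection One-Glo, 30 min RT.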
# [19] = molecular target: Nuclear receptor subfamily 1 group I member 2 (Homo sapiens) (UniProt O75469); assay: Human pregnane X receptor (PXR) activation by small molecules, qHTS assay (AID 1346985); further: nearly all actives have a fitted effect of over 40% in size
# Summary of the method: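 DPX-2 cells (HepG2 co-transfected with a PXR response element and a CYP3A4-promoter luciferase construct) were seeded at 2,000 per well, rested 5 hr at 37C, then exposed to DMSO-dissolved compounds for 24 hr. Activation was read as luciferase luminescence.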
# [20] = molecular target: Thyrotropin-releasing hormone receptor (Homo sapiens) (UniProt P34981); assay: qHTS assay to identify small molecule agonists of the thyrotropin-releasing hormone receptor (TRHR) signaling pathway (AID 1346891; calls by dose curve; further: series mostly up to about 58 µM)
# Summary of the method: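 HEK293 cells expressing TRHR plated 18 h at 37 C/5% CO2, calcium dye-loaded 2 h at 37 C, then compound added (agonist mode); kinetic calcium fluorescence read 3 min at 1 s intervals; 15 concentrations in triplicate.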
SMILES,Potency [1],Potency [2],Potency [3],Potency [4],Potency [5],Potency [6],Potency [7],outcome [8],outcome [9],Potency [10],Potency [11],Potency [12],Potency [13],Potency [14],outcome [15],outcome [16],max activation [17],Potency [18],Potency [19],outcome [20]
NC(=O)c1ccc(N)cc1,inactive,inactive,inactive,inactive,inactive,inactive,inactive,inactive,inactive,inactive,inactive,inactive,inactive,inactive,,,,,,
OCCCC1CCCCC1,inactive,inactive,inactive,inactive,inactive,inactive,inactive,,inactive,inactive,inactive,inactive,inactive,inactive,inactive,,,,,
CC(C)(C)NCCNC(C)(C)C,inactive,inactive,inactive,inactive,864 nM (active),inactive,inactive,inactive,inactive,inactive,inactive,inactive,inactive,inactive,,,,,,
FC1(F)C(F)(F)C(F)(F)C2(F)C(F)(F)C(F)(F)C(F)(F)C(F)(F)C2(F)C1(F)F (centres undefined),inactive,inactive,inactive,inactive,inactive,inactive,inactive,inactive,inactive,inactive,inactive,inactive,inactive,inactive,,inactive,-2.25% (inactive),inactive,inactive,
CCCC(=O)O[C@]1(C(=O)CO)CC[C@H]2[C@@H]3CCC4=CC(=O)CC[C@]4(C)[C@H]3[C@@H](O)C[C@@]21C,inactive,inactive,841 nM (active),inactive,inactive,,inactive,inactive,inactive,inactive,inactive,inactive,inactive,,inactive,inactive,,inactive,inactive,
CC(C)NC(=O)NC(C)C,inactive,inactive,inactive,inactive,inactive,inactive,inactive,,inactive,inactive,inactive,inactive,inactive,inactive,inactive,,,,,inactive
N=C(N)c1ccc(OCCCOc2ccc(C(=N)N)cc2)cc1,inactive,inactive,inactive,inactive,inactive,inactive,inactive,,inactive,inactive,inactive,inactive,inactive,inactive,,,,,,
COC(=O)C1=C(C)NC(C)=C(C(=O)OC)C1c1ccccc1[N+](=O)[O-],inactive,inactive,inactive,23700 nM (active),inactive,inactive,inactive,,inactive,48.6 µM (active) and inactive,inactive,48.6 µM (active) and 26.6 µM (active),30.7 µM (active) and inactive,,inactive,inactive,,,,inactive
